Results taken from PubChem BioAssay (NCI).
About 83,000 compounds went through this panel and 20% of them were active in at least one assay; those are over-represented in the sample as a whole.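 A percent growth of 40 corresponds to 60% growth inhibition; 0 means no net growth; -100 means all cells died. Active threshold: below 10.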 Active and inactive are the calls of the source.

Tests used:
Experiment in all cases: NCI-60 one-dose screen, 48 h (100 = growth as untreated, 0 = no growth, -100 = all killed)
Conditions in all cases: 10 µM
[1] = system: DU-145 prostate
[2] = system: MALME-3M melanoma
[3] = system: MDA-MB-231 breast
[4] = system: RXF 393 renal
[5] = system: SF-268 CNS
[6] = system: SF-295 CNS
[7] = system: SF-539 CNS
[8] = system: UACC-257 melanoma
[9] = system: M14 melanoma
[10] = system: HCT-15 colon
[11] = system: HT29 colon
[12] = system: SNB-75 CNS
[13] = system: SNB-19 CNS
[14] = system: U251 CNS
[15] = system: PC-3 prostate
[16] = system: SK-MEL-5 melanoma
[17] = system: UACC-62 melanoma
[18] = system: LOX IMVI melanoma
[19] = system: SK-MEL-28 melanoma
[20] = system: K-562 leukemia

Measured: growth

C[C@H]1[C@H](OC(=O)CCC(=O)O)O[C@@H]2O[C@]3(C)CC[C@H]4[C@H](C)CC[C@@H]1[C@@]24OO3
active: [18] -49.5%
inactive: [1] 82.7% | [2] 74.8% | [3] 65.1% | [4] 55.9% | [5] 55.6% | [6] 11.6% | [7] 31.9% | [8] 50.8% | [9] 39.7% | [10] 16.7% | [11] 23.8% | [12] 61.8% | [13] 57.9% | [14] 36.5% | [15] 25% | [16] 28% | [17] 36.4% | [19] 70.5%

CN1CCN(C2=Nc3ccccc3Oc3ccc(Cl)cc32)CC1
inactive: [1] 108% | [2] 91.7% | [3] 76% | [4] 108% | [5] 109% | [6] 94.8% | [7] 111% | [8] 96.5% | [9] 103% | [10] 103% | [11] 88.3% | [12] 59.5% | [13] 104% | [14] 102% | [15] 83.8% | [16] 96.7% | [17] 98.7% | [18] 103% | [19] 110%

CN1C(C(=O)Nc2ccccn2)=C(O)c2sc(Cl)cc2S1(=O)=O
inactive: [1] 106% | [2] 102% | [3] 105% | [4] 111% | [5] 100% | [6] 94.8% | [7] 117% | [8] 100% | [9] 108% | [10] 112% | [11] 103% | [12] 89.5% | [13] 104% | [14] 95.4% | [15] 87.9% | [16] 102% | [17] 92.4% | [18] 96% | [19] 102%

COc1ccc2nc3cc(Cl)ccc3c(Nc3cc(CN4CCCC4)c(O)c(CN4CCCC4)c3)c2n1
active: [2] -73.6% | [3] -21.6% | [4] -68.9% | [5] -25.1% | [6] -26.8% | [7] -21.6% | [8] -87.3% | [9] -82.5% | [10] 5.6% | [11] 1.23% | [12] -64.4% | [15] 6.93% | [16] -96.1% | [17] -23.4% | [18] -8.24% | [19] -21.8%
inactive: [1] 18.2% | [13] 14.5% | [14] 10.4%

O=C(CCCCCCC(=O)Nc1ccccc1)NO
active: [1] 3.46% | [2] 1.69% | [4] -39.9% | [6] -22.6% | [8] -26% | [11] 7.15% | [14] -20.1% | [16] -54.4% | [17] -42.8% | [18] -3.4% | [19] 5.94%
inactive: [3] 16.4% | [5] 14.9% | [7] 16.8% | [9] 23% | [10] 33.9% | [12] 18% | [13] 25% | [15] 10.4%

CN(C)CCCN1c2ccccc2CCc2ccc(Cl)cc21
inactive: [1] 87.1% | [2] 36.7% | [3] 15.8% | [4] 28.3% | [5] 59.4% | [6] 75.6% | [7] 83.5% | [10] 51.4% | [11] 18.8% | [12] 39.2% | [13] 96.1% | [14] 55.4% | [15] 40.8% | [18] 56.9% | [19] 36.9%
active: [8] -11.9% | [9] 7.07% | [16] -29.7% | [17] 7.82%

CC(=O)/C(=C/c1ccc(Br)cc1)C(=O)c1ccccc1
inactive: [1] 81.6% | [20] 30.7% | [3] 77.4% | [5] 67.4% | [6] 88.9% | [7] 96.7% | [8] 78.3% | [9] 69.9% | [11] 76.6% | [12] 84.5% | [13] 90.6% | [14] 66.9% | [15] 80.6% | [16] 66.3% | [19] 100%
active: [18] -61.9%

CC(C)Cc1ccc([C@H](C)C(=O)O)cc1
inactive: [1] 122% | [2] 107% | [3] 108% | [4] 114% | [5] 111% | [6] 99% | [7] 104% | [8] 107% | [9] 101% | [10] 97% | [11] 106% | [12] 79.4% | [13] 108% | [14] 101% | [15] 93.6% | [16] 102% | [17] 103% | [18] 101% | [19] 109%

CCN1CC(CCN2CCOCC2)C(C(c2ccccc2)c2ccccc2)C1=O (stereo not drawn)
inactive: [1] 118% | [2] 120% | [3] 87.6% | [4] 107% | [5] 112% | [6] 89.9% | [7] 111% | [8] 105% | [9] 108% | [10] 94.1% | [11] 102% | [12] 102% | [13] 102% | [14] 101% | [15] 82.7% | [16] 100% | [17] 94.8% | [18] 97.2% | [19] 116%

Cc1ccccc1N1C(=O)c2cc(S(N)(=O)=O)c(Cl)cc2NC1C (stereo not drawn)
inactive: [1] 111% | [2] 103% | [3] 119% | [4] 128% | [5] 106% | [6] 103% | [7] 111% | [8] 102% | [9] 111% | [10] 108% | [11] 101% | [12] 87.1% | [13] 116% | [14] 105% | [15] 93.6% | [16] 104% | [17] 114% | [18] 99.7% | [19] 116%

CCc1cc(Cl)c(OC)c(C(=O)NCC2CCCN2CC)c1O (stereo not drawn)
inactive: [1] 102% | [2] 108% | [3] 50.6% | [4] 73% | [5] 98.2% | [6] 85% | [7] 103% | [8] 87.7% | [9] 103% | [10] 91.8% | [11] 89.5% | [12] 67.1% | [13] 91.2% | [14] 83.8% | [15] 73.7% | [16] 83.4% | [17] 97% | [18] 90.6% | [19] 109%

C=C1CCC2(C#N)[C@H]3[C@H](CC[C@@H]2C)[C@@H](C)C[C@@H](CC(C)(C)NC(=O)CN2CCC2=O)[C@H]13 (stereo partly drawn)
inactive: [1] 89.5% | [2] 83.2% | [3] 47.6% | [4] 55.5% | [5] 63.3% | [6] 60.5% | [7] 47% | [8] 80.8% | [9] 54.9% | [10] 47.3% | [11] 75.6% | [12] 57.4% | [13] 40.2% | [14] 33.6% | [15] 17.8% | [16] 27.4% | [17] 48.5% | [18] 54.2% | [19] 73.9%

Cc1ccc(C(SCC(N)C(=O)O)(c2ccc(C)cc2)c2ccc(C)cc2)cc1 (stereo not drawn)
inactive: [5] 17.6% | [10] 30.1% | [11] 14.1% | [13] 30.4% | [14] 25.4% | [15] 11.2% | [16] 16.5% | [17] 30.7% | [18] 40.6% | [19] 56.6%
active: [1] -39% | [20] 0.419% | [3] 1.37% | [6] -13.8% | [7] -29.7% | [8] -18.5% | [9] -74.5% | [12] -6.9%

OC(CNc1ccnc2cc(Cl)ccc12)CNC1CCCCC1 (stereo not drawn)
active: [8] -37.5% | [9] -15.6%
inactive: [1] 91.6% | [2] 101% | [3] 54.4% | [4] 33.5% | [5] 89.8% | [6] 83.5% | [7] 63.1% | [10] 75.6% | [11] 31.3% | [12] 87.4% | [13] 100% | [14] 63.1% | [15] 69.4% | [16] 15.3% | [17] 61.4% | [18] 73% | [19] 23.3%

C[C@@H](O)[C@H]1C(=O)N2C(C(=O)O)=C(SC3CN[C@H](C(=O)N(C)C)C3)[C@H](C)[C@H]12 (stereo partly drawn)
inactive: [1] 110% | [2] 92.9% | [3] 99.6% | [4] 114% | [5] 105% | [6] 96.2% | [7] 113% | [8] 106% | [9] 100% | [10] 104% | [11] 103% | [12] 94.1% | [13] 119% | [14] 99.3% | [15] 92.4% | [16] 102% | [17] 99.4% | [18] 96.4% | [19] 109%

CCN(CC)CCCC(C)N=C(C1=C(C(=NC(C)CCCN(CC)CC)c2cccc(OC)c2)C(=O)NC1=O)c1cccc(OC)c1 (stereo not drawn)
active: [1] -5.08% | [20] -44.2% | [4] -64.8% | [5] -29.5% | [6] -53.5% | [7] -85.3% | [8] -95.2% | [9] -77.5% | [10] -30.7% | [11] -10.5% | [12] -28.5% | [14] -51.3% | [15] 3.15% | [16] -93.8% | [17] -75.4% | [18] -73.9% | [19] -69.1%
